Assay results: PubChem BioAssay (NCI)
The panel holds about 83,000 compounds, 20% with a hit somewhere; the sample as a whole holds those more often.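 Step 1: grow cells in 96-well plates. Step 2: add test compound at a single concentration. Step 3: incubate 48 h. Step 4: record percent growth.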 A number with no mark means an inactive call. Active and inactive are the calls of the source. Rule for the calls: active = growth percent below 10; inactive = the rest.

Assays:
Experiment in all cases: NCI-60 one-dose screen, 48 h (100 = growth as untreated, 0 = no growth, -100 = all killed)
Settings in all cases: 10 µM unless noted
[1] = system: HCT-15 colon
[2] = system: HT29 colon
[3] = system: SNB-19 CNS
[4] = system: U251 CNS
[5] = system: PC-3 prostate
[6] = system: SK-MEL-5 melanoma
[7] = system: UACC-62 melanoma
[8] = system: LOX IMVI melanoma
[9] = system: SK-MEL-28 melanoma
[10] = system: SNB-75 CNS

Row | Compound | growth [1] | growth [2] | growth [3] | growth [4] | growth [5] | growth [6] | growth [7] | growth [8] | growth [9] | growth [10]
1 | COc1cc2cn3c4ccc(O)cc4[nH]c(=O)c3c2cc1OC | 23.3% | -70.2% (active) | 30.9% | 12% | 66.4% | -90.7% (active) | -9.19% (active) | 0.607% (active) | 11.5% | 
2 | COc1ccc(C(=O)N2N=C(c3ccc(Br)cc3)CC2c2cn(-c3ccccc3)nc2-c2ccccc2)cc1 (configuration not stated) | 58.9% |  | 65.3% | 6.67% (active) | 36.1% | 92.3% |  | 44.5% | 61.2% | 70.4%
3 | C/C(=C\c1ccc2ccccc2c1)[N+](=O)[O-] |  | -9.28% (active) | 90.6% | 72.7% | 25.3% | 71.3% | 78.2% | -80.9% (active) | 37% | 78%
4 | COc1cccc(-c2cc(-c3cc4ccccc4oc3=O)nc(N)n2)c1 | 107% | 117% | 106% | 110% | 89.3% | 95% | 104% | 95.4% | 91.7% | 
5 | Cc1ccc(C(=O)NN)cc1 | 102% | 111% |  |  | 109% | 108% |  | 96.5% | 109% | 94.5%
6 | CCCCCCNc1nc(N2CCOCC2)c2[nH]c(NCCCCCC)nc2n1 | -74.6% (active) |  | -92.7% (active) | -93.4% (active) | -21.2% (active) | -90.6% (active) |  | -100% (active) | -94.4% (active) | -95.1% (active)
7 | O=C1CSC(c2ccccc2Cl)N1c1nnc(-c2ccncc2)o1 (configuration not stated) | 98.5% | 98.4% |  | 96.6% | 98.5% |  | 92.3% | 102% | 101% | 95.4%
8 | Cc1cc2cn3c4ccc(O)cc4nc(N)c3c2cc1C | 7.85% (active) | -65.6% (active) | 29.1% | -5.52% (active) | 25.4% | -62.4% (active) | 46.9% | 27.4% | -4.38% (active) | 
9 | COc1ccc2c(c1)cn1c3ccc(O)cc3[nH]c(=O)c21 | 2.24% (active) | -43.1% (active) | 21.7% | 10.5% | 11% | 13% |  | 3.95% (active) | 27.9% | 
10 | CCCCCCCCCCCCCCCCC(=O)O.CCCCCCCCCCCCCCCCCC(=O)O.CCCCCCCCCCCCCCCCCC(=O)O.CCCCCCCCCCCCCCCCCC(=O)O.CCCCCCCCCCCCCCCCCC(=O)O.CO[CH-]OC12COC1CC(O)C1(C)C(O)C(OC(C)O)C3=C(C)C(OC(=O)C(O)C([NH-])c4ccccc4)CC(O)(C(OC(=O)c4ccccc4)C21)C3(C)C.[Cu+].[Zn].[Zn].[Zn].[Zn].[Zn] (configuration not stated) | 20.5% | 12% | 29.6% | 33.6% | 30.5% | 38.4% | 42.8% | 39.4% | 80.4% | 
11 | COC(=O)C(C(=O)OC)C(Br)C(Br)C(Br)c1ccccc1 (configuration not stated) | 79.7% |  | 100% | 94.8% | 101% | 91.5% | 80.9% | -16% (active) | 106% | 87.4%
12 | CC1(C)NC(=S)NC1=O | 102% | 105% |  | 98.4% | 95.5% | 101% | 108% | 97.5% | 110% | 89.9%
13 | Cc1cc2cn3c4ccc(O)cc4[nH]c(=O)c3c2cc1C | 3.8% (active) | -67.6% (active) | 40.7% | -44.1% (active) | 37.5% | -31.5% (active) | 49% | 4.61% (active) | -14.3% (active) | 
14 | O=c1[nH]c(=S)[nH]c(O)c1/C=C1\C=Nc2ccccc21 | 56.2% | 58.6% |  | 24% | 61.7% | 75.8% |  | 67% | 96.8% | 71.8%
15 | O=c1[nH]c2cc(O)ccc2n2cc3c(F)cccc3c12 | 38.7% | 46.2% | 42.3% | 27.6% | 46.4% | 8.21% (active) | 39.8% | 36.8% | 24.7% | 
16 | Cn1c2c(cc(S(=O)(=O)c3ccccc3)c1=O)CCc1c-2cnn1-c1ccc(Cl)cc1 | 39.5% | 16.8% |  | 20.7% | 28.8% | 6.71% (active) | 35.4% | 6.82% (active) | -36.7% (active) | -54.3% (active)
17 | O=C(Nc1ccc(-n2cc(-c3ccncc3)c(-c3ccc(Cl)c(O)c3)n2)cc1)c1ccc(Cl)c(Cl)c1 | 12.2% | -34.7% (active) | 77.1% | 34.1% | 17.2% | -99.3% (active) | 11.3% | 29.1% | -7.55% (active) | 
18 | O=c1c2c(c3ccccc3n1-c1ccccc1)NC(=S)NC2c1ccccc1 (configuration not stated) | 97.1% | 132% | 99% | 107% | -47.1% (active) |  | 96% | 97.9% | 116% | 
19 | COc1cc(-c2nn(-c3ccc(NC(=O)Nc4cc(C(F)(F)F)cc(C(F)(F)F)c4)cc3)cc2-c2ccncc2)ccc1Cl | 6.27% (active) | -30.2% (active) | 26.7% | 7.85% (active) | 10.6% | -71% (active) | 3.75% (active) | -1.69% (active) | 5.41% (active) | 
20 | CCC(C)(CC)c1ccc(O)c(C)c1 | 101% | 104% |  | 97.7% | 98.9% | 104% | 109% | 97% | 110% | 86.2%
